SKOV3 invasion: ovarian cancer metastasis inhibition, 3D TME model; SKOV3ip1-GFP adhesion/invasion on 3D omental model, fluorescence; Potency, µM (highest dose often 45.8 µM), for inactives: at the top dose activity change, negative = inhibition, hits mostly inhibitors; 46,000 compounds, 0.1% hits; AID 1963576;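 further: plate controls were DMSO wells for no effect and tomatine positive control wells for full effect; nearly all actives have a fitted effect of over 65% in size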
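A 3D layer of primary human omental fibroblasts, mesothelial cells, fibronectin and collagen I, grown 48 hr, received SKOV3ip1-GFP cells in serum-free medium plus compounds at 0.36-46 umol/L. After 2 hr RT and 16 hr 37 C, fixed adherent GFP cells were counted; normalized to DMSO and tomatine.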
mTORC1 inh: mTORC1 pathway inhibition measured by phospho-rpS6. Tsc2-/- p53-/- MEF, phospho-rpS6 immunofluorescence/PI, 24 h. 44,000 compounds, 0.78% hits. AID 493208. Potency, µM (top dose mostly 38.3 µM), without a hit: at the highest dose activity change, negative = inhibition, actives largely listed as inhibitors;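 further: plate controls were DMSO for no effect and rapamycin for full effect; nearly all actives have a fitted effect of over 50% in size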
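Compounds act on Tsc2-/-, p53-/- fibroblasts carrying an empty vector for 24 h before fixation and dual staining for phospho-S6 and DNA (propidium iodide). Values are percentages of cells above a rapamycin-defined pS6/PI threshold.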
S16 F2sN tox: S16 Schwann cell cytotoxicity. S16 Pmp22-F2sN Schwann cells viability, CellTiter-Glo, 24 h. Potency, µM (highest dose often 57.5 µM), for inactives: at the top dose activity change, negative = cytotoxicity, hits mostly cytotoxic. 43,000 compounds, 0.48% hits; further: on the % scale 0 is the no-effect control and ±100 the full control effect; nearly all actives have a fitted effect of over 65% in size
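S16 Pmp22-F2sN Schwann cells (500-1,000/well) in phenol-red-free DMEM with 10% FBS received 23 nL compound by pin tool for 24 h at 37 °C. Viability was then read as CellTiter-Glo luminescence after 15 min at room temperature.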
HTT-AS act: activators of huntingtin-antisense promoter activity. AID 1508624. HEK293 HTT-AS promoter firefly luciferase reporter, 24 h; response scale: percent change from vehicle, -100% = no light. 48,000 compounds, 0.24% hits. Potency, µM (highest dose often 57.5 µM), without a hit: at the top dose activity change, positive = activation, usual class: activators; further: nearly all actives have a fitted effect of over 55% in size
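Firefly luciferase readout (Dual-Glo, 10 min RT) after 24 h, 37 °C compound exposure (final up to 57.5 uM) of HEK293 reporter cells cultured 24 h beforehand; PTC124 at 50 uM final as control inhibitor; activity scaled vehicle 0%, zero RLU -100%.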
HTT prom inh: HTT promoter inhibition. HEK293 HTT promoter firefly luciferase reporter, 24 h. Potency, µM (titrated, usually from 57.5 µM), for inactives: top-dose activity change, negative = inhibition, usual class: inhibitors. 48,000 compounds, 0.93% hits. AID 1508623; further: nearly all actives have a fitted effect of over 50% in size
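Firefly luciferase signal from promoter-reporter HEK293 cells was scaled between vehicle (0%) and zero RLU (-100%). Compounds were tested at final concentrations of up to 57.5 uM over 24 h at 37 degrees C. PTC124 at 50 uM final served as control inhibitor.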
PMP22 txn: modulates PMP22 transcription in S16 Schwann cells. S16 Pmp22-F2sN Schwann cells (luciferase reporters placed in the Pmp22 gene), FLuc/NLuc coincidence luminescence, 24 h. Potency, µM (highest dose often 57.5 µM), inactives show at the top dose activity change, negative = inhibition, actives largely listed as inhibitors. 43,000 compounds, 2% hits. AID 1508649; active means clear falling dose curves in both reporters; inconclusive means both reporters move, but less clearly or upward; inactive means either reporter flat; the % is the NLuc reporter signal; further: on the % scale 0 is the no-effect control and ±100 the full control effect
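S16(c9) Schwann cells with FLuc/NLuc coincidence reporter in the Pmp22 3' UTR; compounds pin-transferred, 24 h at 37C. Dual-luciferase read: FLuc first, then NLuc after Stop&Glo, each 10 min at room temperature.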
* marks the source's active call; other numbers are inactive results; [ ] = dose if it differs, or a comment. Only some compounds are listed: those with a hit (about 3.6% of all), similar ones and a draw of the others. Unless noted, the call rests on the fitted dose curve; in most records, active means well fitted curve in the direction sought with a large enough effect; inconclusive means small, poorly fitted or top-dose-only effect, or another doubt; inactive means no such curve, though single readings can be large; an effect the other way counts as inactive or inconclusive. Potency means the concentration at half of the fitted maximal effect.

`CNc1nc(-c2ccc3c(N)n[nH]c3c2)cc(N2C[C@@H](C(=O)NC3CCCCC3)CC[C@@H]2C)n1` gave SKOV3 invasion -27%, HTT-AS act -26% and HTT prom inh -18%.
`COc1ccc(OC)c(NC(=O)CSC2=Nc3ccccc3C3=NC(CCC(=O)NCc4ccccc4)C(=O)N23)c1` (centres undefined) gave SKOV3 invasion 25%, mTORC1 inh -1%, S16 F2sN tox inconclusive, HTT-AS act 7%, HTT prom inh -16% and PMP22 txn 12µM*.
Screening COc1ccc(C(=O)NCC(c2ccc3c(c2)OCO3)N2CCN(c3ccc(F)cc3)CC2)cc1 (centres undefined) returned SKOV3 invasion -16%, mTORC1 inh 1%, S16 F2sN tox -13%, HTT-AS act -36%, HTT prom inh inconclusive and PMP22 txn inconclusive.
Screening COc1cc(OC)cc(C(=O)Nc2ccc(-c3nc4ccccc4s3)c(C)c2)c1 returned SKOV3 invasion 1%, mTORC1 inh -2%, S16 F2sN tox 3%, HTT-AS act 25%, HTT prom inh 36% and PMP22 txn 11%.
For COc1cc(Nc2nc3ccccc3nc2NS(=O)(=O)c2ccc(NC(=O)c3ccc(C)c(OC)c3)cc2)cc(OC)c1 the results were SKOV3 invasion 6%, HTT-AS act -26% and HTT prom inh inconclusive.
For Cc1ccc2c(c1)C(=O)C(=O)N2Cc1ccc(OC(C)C)cc1 the results were SKOV3 invasion -7%, mTORC1 inh inconclusive, S16 F2sN tox inconclusive, HTT-AS act -42%, HTT prom inh inconclusive and PMP22 txn 2.3µM*.
`CCC(=O)Nc1ccc(-c2nc3ncccc3o2)cc1C` gave SKOV3 invasion inactive, mTORC1 inh 0%, S16 F2sN tox -1%, HTT-AS act 11µM*, HTT prom inh 31% and PMP22 txn 16%.
`CN[C@H]1[C@@H](O)[C@@H]2O[C@@H]3O[C@H](C)CC(=O)[C@]3(O)O[C@@H]2[C@@H](NC)[C@H]1O` gave SKOV3 invasion -26%, HTT-AS act -93% and HTT prom inh inconclusive.
For O=C(CCNS(=O)(=O)c1ccc2c(c1)CCN2C(=O)C1CC1)Nc1ccc(Cl)cc1 the results were SKOV3 invasion -6%, mTORC1 inh -1%, S16 F2sN tox -28%, HTT-AS act -39%, HTT prom inh inconclusive and PMP22 txn inconclusive.
For Cc1cccc(Cn2nnc(C(=O)Nc3cc(C)ccc3C)c2N)c1 the results were SKOV3 invasion inactive, mTORC1 inh -2%, S16 F2sN tox -8%, HTT-AS act -27%, HTT prom inh inconclusive and PMP22 txn inconclusive.
COCCCNC(=O)C1CCN(C(=O)c2cc3sccc3n2Cc2ccc(Cl)cc2)CC1 was read as SKOV3 invasion -16%, mTORC1 inh 2%, S16 F2sN tox inconclusive, HTT-AS act -36%, HTT prom inh inconclusive and PMP22 txn inconclusive.
For CN1CCc2c(sc3c2C(=O)NC(c2ccc(C(C)(C)C)cc2)N3)C1 (centres undefined) the results were SKOV3 invasion -2%, mTORC1 inh -16%, S16 F2sN tox 14µM*, HTT-AS act 5%[11.5 µM], HTT prom inh -7%[11.5 µM] and PMP22 txn inconclusive.
Screening COc1cc(C2CC(=O)c3c([nH]c(C(=O)OC4CCCCC4)c3C)C2)cc(OC)c1OC (centres undefined) returned SKOV3 invasion inconclusive, mTORC1 inh inconclusive, S16 F2sN tox inconclusive, HTT-AS act -52%, HTT prom inh inconclusive and PMP22 txn 18µM*.
Screening Cc1cc(NC(=O)c2cc(-c3cccc(Cl)c3)on2)nn1Cc1ccc(Cl)cc1 returned SKOV3 invasion -2%, mTORC1 inh 2%, S16 F2sN tox 6%, HTT-AS act -41%, HTT prom inh 1.6µM* and PMP22 txn -28%.
Cc1ccc(Cl)cc1N1CCN(C(=O)CCNS(=O)(=O)c2ccc3c(c2)CCN3C(=O)C2CC2)CC1 was read as SKOV3 invasion inactive, mTORC1 inh -4%, S16 F2sN tox -18%, HTT-AS act -38%, HTT prom inh inconclusive and PMP22 txn inconclusive.
Cn1cc(-c2cnn3c(N)c(Br)c([C@H]4CCCNC4)nc23)cn1 was read as SKOV3 invasion 18%, HTT-AS act -31% and HTT prom inh inconclusive.
CCCCc1nc2cc(C=CC(=O)NO)ccc2n1CCN(CC)CC was read as SKOV3 invasion -10%, HTT-AS act inconclusive and HTT prom inh 199%.
Screening CCOc1ccc(S(=O)(=O)NCC(c2cccs2)S(=O)(=O)c2ccc(C)cc2)cc1 (centres undefined) returned SKOV3 invasion inconclusive, mTORC1 inh inconclusive, S16 F2sN tox inconclusive, HTT-AS act -10%, HTT prom inh -22% and PMP22 txn inconclusive.
Screening O=C(Nc1cccc(C(F)(F)F)c1)c1ccc2snnc2c1 returned SKOV3 invasion 15%, mTORC1 inh 0%, S16 F2sN tox -2%, HTT-AS act -14%, HTT prom inh -7% and PMP22 txn -7%.
`Cc1cc2nc(-c3cccc(NC(=O)COc4ccc(C(C)C)cc4)c3)oc2cc1C` gave SKOV3 invasion -2%, mTORC1 inh -1%, S16 F2sN tox 14%, HTT-AS act 1µM*, HTT prom inh 74% and PMP22 txn 0%.
Cc1cccc(NS(=O)(=O)c2ccc3c(c2)CCN3C(=O)C2CCC2)c1 was read as SKOV3 invasion inactive, mTORC1 inh 3%, S16 F2sN tox 1%, HTT-AS act -52%, HTT prom inh 20µM* and PMP22 txn inconclusive.
CCC(=C(c1ccc(O)cc1)c1ccc(OCCNC)cc1)c1ccccc1 was read as SKOV3 invasion -5%, HTT-AS act -28% and HTT prom inh inconclusive.
Screening CN(C)c1ccc(Nc2nc(N)n(C(=O)c3c(F)cccc3F)n2)cc1 returned SKOV3 invasion 18%, HTT-AS act 24µM* and HTT prom inh 21%.
`CCOc1ccc(CNC(=O)C2CCN(c3nnc(-n4c(C)ccc4C)s3)CC2)cc1` gave SKOV3 invasion 15%, mTORC1 inh -11%, S16 F2sN tox -11%, HTT-AS act -41%, HTT prom inh 14µM* and PMP22 txn inconclusive.
`CCCCNC(=O)c1nn(-c2ccc(C)cc2)c(=O)c2c1c1ccccc1n2C` gave SKOV3 invasion 7%, mTORC1 inh 1%, S16 F2sN tox 16µM*, HTT-AS act -5%, HTT prom inh -27% and PMP22 txn -20%.

Screens as filed in PubChem.
